Laboratory results: ChEMBL document CHEMBL4888484, “Replenishing the malaria drug discovery pipeline: Screening and hit evaluation of the MMV Hit Generation Library 1 (HGL1) against asexual blood stage Plasmodium falciparum ,using a nano luciferase reporter read-out” (2022)
Out of some 150,000 compounds screened, about 540 (0.36%) showed an effect of 50% or more. The entries come from a sample that favours strong results as a whole.

Each compound was assayed on Plasmodium falciparum (assay: Primary screen in NF54 nanoGlo assay, in single point, at 2uM, 72h; a lower Z score goes with more inhibition). Conditions: timepoint 72 hour.
Type: functional, Erythrocyte

Compound	% Inhibition	Z score
CC(=O)Nc1ccc(C)cc1S(=O)(=O)N1CC=C(c2c(C)n(Cc3ccccc3C)c3ccccc23)CC1	92%	-8.31
O=C(N[C@H](c1ccccc1F)C1CCCC1)C1CCN(C(=O)c2ccco2)CC1	-9%	0.87
O=C(Nc1cnc2ccccc2c1)c1ccccc1C(=O)c1ccc(F)cc1	93%	-10.24
Cc1nn(-c2ccccc2Cl)c(O)c1C(c1ccsc1)c1c(C)nn(-c2ccccc2Cl)c1O	6%	-0.74
CCOc1cccc(-c2ccc3nc(-c4cccc(OC)c4)c(CCC(=O)NCCc4ccc(OC)c(OC)c4)n3c2)c1	22%	-4.22
CCN(CC)Cc1cn2ccccc2c1C#N	-12%	1.72
COc1cc(C(=O)NCc2cccnc2)ccc1OCC(=O)Nc1cccc(C(F)(F)F)c1	3%	-0.33
COc1ccc(CC(=O)Nc2cc(C)n(-c3cccc(Cl)c3)n2)cc1	80%	-8.55
O=c1c2ccccc2nc(Cc2ccccc2)n1Nc1ccccc1	-13%	1.76
COc1ccc(Cl)cc1C(=O)Nc1ccnn1C[C@H]1CCOC1	3%	-0.37
CC1CCC(C(C)C)C(OC(=O)Cn2nnc(C(N)=O)n2)C1 (stereo not drawn)	19%	-2.22
CC(C)(C)OC(=O)N1CCN(c2nnc(NC(=O)c3c(F)cccc3F)[nH]2)CC1	-14%	1.7
Cc1ccc(C)c(-c2cnn(CC3CC3)c2)c1	0%	0.02
CC(=O)N1CCC(N2CCC[C@H](C(=O)c3ccc4c5c(cccc35)CC4)C2)CC1	-11%	1.6
Cc1ccc(C)c(Cn2c(C(=O)Nc3ccccc3)cc3cc(NC(=O)c4ccco4)ccc32)c1	2%	-0.19
COc1c[nH]c(C(=O)NC2CCN(Cc3ccccc3)CC2)cc1=O	60%	-7.68
COc1cc(Cl)c(C)cc1NC(=O)c1nc2cc(C)c(C)cc2n(C)c1=O	37%	0.48
Cc1c(CN(C)C(=O)c2ccc(-c3ccc4c(c3)OCC4)cc2)cnn1C	-20%	2.12
CC(=O)Nc1c(-c2ccc(F)cc2)c(C)nn1-c1ccc(C(=O)Nc2nc(C)cs2)cc1	-1%	0.19
CC1CN(C(=O)Cc2csc(-c3cccnc3)n2)CC(C)O1 (stereo not drawn)	-15%	2
Cc1ccnc([C@@H](NC(=O)c2c[nH]c3cc(C)nn3c2=O)C2CC2)c1	-2%	0.39
COc1ccc(C2N[C@H](C(=O)O)Cc3c2[nH]c2ccccc32)cc1 (stereo partly drawn)	-14%	2.25

Compound	% Inhibition	Z score
CC1(C)C2CCC(C2)C1CC1OCC(C[N+]2(Cc3ccccc3)CCCCC2)O1 (stereo not drawn)	-7%	1.37
O=C([C@@H]1CCCN1C1CC1)N1CCC2(CC1)OCCc1ccccc12	-14%	1.46
CN(C[C@@H]1CCCN2CCCC[C@H]12)C(=O)Cc1c[nH]c2ccccc12	-1%	0.06
COc1cccc(C(=O)N(Cc2ccc(C)cc2)c2cccc(CC(=O)N[C@@H](C)c3ccccc3)c2)c1	-8%	1.49
O=C(O)c1cccc(CN2CCc3nc(C4CC4)ncc3C2)c1	-13%	1.45
CCn1nnc2cc(C(=O)N3CCN(C(c4ccccc4)c4ccccc4)CC3)ccc21	32%	-3.63
C[C@@H](CN)N(C)c1ccnc2cc(Br)cnc12	99%	-17.88
O=C(Cn1nnc2ccccc21)N(Cc1cccnc1)C1(C(=O)Nc2ccc(N3CCOCC3)cc2)CCCCC1	2%	-0.25
CNc1cccc(C(=O)Nc2nncs2)n1	-13%	1.62
CCCCc1ccc(NCc2c[nH]c3ccccc23)cc1	1%	-0.17
CCn1c(=O)sc2cc(NC(=O)c3ccc(C)cc3)ccc21	5%	-0.91
Cn1c(C(=O)N2CC[C@H](N)C2)ccc1-c1cccc(Br)c1	50%	-7.09
Cn1cnnc1[C@H]1CCCN(S(=O)(=O)N2CCCCC2)C1	-6%	0.88
O=C(CCN(CCc1ccccc1)c1nc(C2CC2)nc2ccccc12)Nc1ccccc1	0%	-0.06
CCC(=O)Nc1cc(NC(=O)N(CC)CC2CCOCC2)ccc1OC	-8%	1.44
O=C1COc2ccccc2N1Cc1nc(-c2ccc(N3CCOCC3)cc2)no1	-19%	2.51
CC(C)c1ccc(-c2nc(CN3CCCCC3)cc(CN3CCCCC3)c2O)cc1	96%	-15.06
C[C@@H](c1ccccc1)n1c(NC(=O)c2ccc(Cl)cc2)c(S(=O)(=O)c2ccccc2)c2nc3ccccc3nc21	-15%	1.3
CC(C)(C)OC(=O)N1CC(OC(=O)CC2(CS(C)(=O)=O)CC2)C1	-13%	1.78
O=C(NC1CCCCC1)c1nn(-c2ccc(F)cc2)c2ccccc2c1=O	-15%	2.13
O=C(Nc1cccnc1O)c1nc(C2CC2)n(-c2ccccc2)n1	33%	-3.76
Cc1ccc(NC(=O)Cc2nnc(-c3ccc4ncccc4c3)o2)c(Cl)c1	-6%	0.57
